According to PubChem BioAssay (NCATS):
“And” between values parts separate entries of the source, which are not always exact repeats. Equal entries are not always repeated. Inconclusive results are not listed. The source made the active and inactive calls. The call rests on the fitted dose curve; in most records, active means well fitted cell-killing curve with a large enough effect; inconclusive means small, poorly fitted or top-dose-only effect, or effect the other way; inactive means no such curve, though single readings can be large or run the other way.

Experiment: Viability qHTS for spleen associated tyrosine kinase inhibitor (SYKi) drug resistant MV4-11 cells (AID 1963824); further: nearly all actives have a fitted effect of over 35% in size
Settings: SYKi-resistant MV4-11 viability, CellTiter-Glo, 72 h; series mostly up to 45 µM; viability, % of control: at the top concentration
In short: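 CellTiter-Glo luminescence, read 10 min after reagent addition, reports viability after a 72 hr compound exposure. Cells are an MV4-11 line made resistant to SYK inhibition, seeded at 500 per well onto compound-containing plates.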
Potency means the concentration at half of the fitted maximal effect.

SMILES	Potency	viability, % of control
Cc1onc(-c2ccccc2)c1C(=O)N[C@@H]1C(=O)N2[C@@H]1SC(C)(C)[C@@H]2C(=O)O	inactive	
O=C(Nc1ccc(N2CCC(C(=O)N3CCOCC3)CC2)cc1)c1cnc(Oc2ccccc2)nc1		83.1% (inactive)
FC(F)(F)c1cc(C(F)(F)F)c2ccc3nc(-c4nnco4)cn3c2n1		78.7% (inactive)
c1cc(-c2cc(C3CCNCC3)[nH]n2)ccn1		87.3% [at 17.3 µM] (inactive)
CCOC(=O)N1CCC(CN(Cc2ccc(Cl)cc2)Cc2ccc([N+](=O)[O-])s2)C1 (centres undefined)	16.4 µM (active)	
O=C(O)c1n[nH]c2c1C[C@H]1C[C@@H]21		90.7% (inactive)
Cc1[nH]c(/C=C2\C(=O)Nc3ccc(F)cc32)c(C)c1C(=O)NC[C@H](O)CN1CCOCC1	23.1 nM (active) and 46.8 nM (active)	
Cn1nc(-c2ccc(C(F)(F)F)cc2)nc2c(=O)n(C)c(=O)nc1-2	4.11 µM (active)	
O=C(Cc1ccc(-c2ccccc2)cc1)NC1CCC1		89.8% (inactive)
COc1ccc(C2=N[C@@H](c3ccc(Cl)cc3)[C@@H](c3ccc(Cl)cc3)N2C(=O)N2CCNC(=O)C2)c(OC(C)C)c1	10.3 µM (active)	
O=C(NCc1ccccn1)Nc1nnc(-c2ccco2)o1		88.9% (inactive)
Nc1c(CC(=O)O)cccc1C(=O)c1ccc(Br)cc1		73.7% (inactive)
COc1ccc(C(=O)Nc2ncc(-c3ccc(C(=O)O)cc3)s2)cc1	0.461 µM (active)	
C(#Cc1cccc(CN2CCOCC2)c1)CCN1CCCCC1		85.2% (inactive)
O=C(COc1ccc(Cl)cc1)NC1CCC(NC(=O)COc2ccc(Cl)cc2)CC1 (centres undefined)		43.1% (inactive)
CNC(=O)Nc1ccc(OC)c(NC(=O)NC(=O)c2cc(F)c(F)cc2Cl)c1		87.4% (inactive)
O=C(Nc1cccc(C(F)(F)F)c1)Nc1ccc(Br)cc1-c1nn[nH]n1		80% (inactive)
CCN(CC)Cc1ccc(C(=O)N(CCc2ccccc2OC)[C@@H]2CCNC2)cc1	3.17 µM (active)	
FC(F)(F)Oc1ccc(-c2ccc3nnc(C(F)(F)F)n3c2)cc1		51.8% (inactive)
CC(=O)N1CCN(NC(=O)c2ccc(F)cc2)CC1		95.5% (inactive)
Cc1nc(C#Cc2ccnc(Cl)c2)c(C)n1-c1ccc(F)cc1	8.2 µM (active)	
CCOCc1cc(OC)c(-c2ccc(C[C@H](NC(=O)c3c(F)cccc3F)C(=O)O)cc2)c(OC)c1		72.1% (inactive)
COc1ccc(C2(CNC(=O)c3ccc(NC(=O)c4ccco4)cc3)CCOCC2)cc1		89.8% (inactive)
CCNC(=O)/C=C/c1cccc(Br)c1		91.3% (inactive)
